# Screening results as filed in PubChem BioAssay.
# HP1b binding inh – HP1-beta chromodomain-methylated histone interaction inhibition. 390,000 tested, 0.56% active. Potency, µM (series often up to 114 µM), most hits filed as inhibitors. AlphaScreen HP1-beta / biotin-H3K9me3 peptide binding. P83916; further: nearly all actives have a fitted effect of over 70% in size
#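 Compound inhibition of the preformed complex between 50 nM HP1-beta and 50 nM biotinylated H3K9me3 peptide was read by AlphaScreen. Buffer was PBS pH 7.4 with 0.01% Tween-20. Incubations ran 30 min at room temperature, with 10 ug/mL donor/acceptor beads.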
# JMJD2A Tudor – blocks the human JMJD2A Tudor domain | Potency, µM (top dose mostly 114 µM), hits mostly inhibitors | AlphaScreen JMJD2A-Tudor / H3K4me3 peptide binding | 390,000 tested, 4.4% active | O75164; further: nearly all actives have a fitted effect of over 50% in size
# GLS inhibitor – blocks human kidney-isoform glutaminase activity. GLS enzymatic activity, qHTS titration. 410,000 tested, 0.21% active. Potency, µM (doses to about 45.5 µM), usual class: inhibitors. O94925
# Target sequence (O94925 whole entry, looked up, canonical isoform): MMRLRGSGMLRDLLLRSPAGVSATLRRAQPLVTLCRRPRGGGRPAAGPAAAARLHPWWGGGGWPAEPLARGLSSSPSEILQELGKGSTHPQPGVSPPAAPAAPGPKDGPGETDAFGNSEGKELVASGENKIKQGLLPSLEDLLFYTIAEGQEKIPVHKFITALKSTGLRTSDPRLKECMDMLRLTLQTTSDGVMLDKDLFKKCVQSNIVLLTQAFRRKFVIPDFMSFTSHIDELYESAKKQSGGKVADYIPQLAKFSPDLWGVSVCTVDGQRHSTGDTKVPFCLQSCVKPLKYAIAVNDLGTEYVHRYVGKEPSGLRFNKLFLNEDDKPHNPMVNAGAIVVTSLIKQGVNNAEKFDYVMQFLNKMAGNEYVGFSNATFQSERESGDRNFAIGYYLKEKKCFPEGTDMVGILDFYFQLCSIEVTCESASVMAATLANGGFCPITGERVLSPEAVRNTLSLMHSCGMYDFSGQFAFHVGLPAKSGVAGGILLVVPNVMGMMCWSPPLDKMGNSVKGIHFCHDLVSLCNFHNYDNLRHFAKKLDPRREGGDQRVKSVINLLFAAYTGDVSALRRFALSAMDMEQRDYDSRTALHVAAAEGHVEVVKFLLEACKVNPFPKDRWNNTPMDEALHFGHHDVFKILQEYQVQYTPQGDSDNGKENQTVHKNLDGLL
#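 hKGA in 45 mM KH2PO4 (pH 8.2), 0.02% Tween-20 with compound, then 1mM L-Glutamine (stock as added) plus glutamate oxidase/HRP/Amplex red coupling mix. Fluorescence read initially and after 30 min at RT; signal change reflects glutamate formation.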
# G9a inh – blocks human histone lysine methyltransferase G9a | Q96KQ7 | G9a H3K9 monomethylation, AlphaScreen, 2 h | Potency, µM (doses to about 102 µM), usual class: inhibitors | 350,000 tested, 8.8% active; further: nearly all actives have a fitted effect of over 75% in size
#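 G9a (20 nM) preincubated 15 min RT with compounds, then 500 nM biotinylated H3K9 peptide and 20 uM SAM added; 2 h RT reaction. Monomethyl-H3K9 product detected by AlphaScreen with anti-H3K9me1 antibody, streptavidin donor and anti-rabbit IgG acceptor beads.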
# BAZ2B inh – blocks human BAZ2B | Q9UIF8 | AlphaScreen BAZ2B-H3K14Ac peptide displacement | Potency, µM (doses to about 114 µM), hits mostly inhibitors | 360,000 tested, 4.4% active; further: nearly all actives have a fitted effect of over 60% in size
#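 In this displacement format the biotinylated H3(5-23) peptide acetylated at Lys14 serves as ligand at 50 nM, with BAZ2B at 50 nM in PBS pH 7.4 containing 0.01% Tween-20. Donor and acceptor beads are 10 ug/mL final.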
# A number is an active result; i = inactive; ? = inconclusive; nt = no result shown; [ ] = remark or other dose. Hits are enriched below; roughly 10% of the tested compounds scored in any of these assays. The call rests on the fitted dose curve; in most records, active means well fitted curve in the direction sought with a large enough effect; inconclusive means small, poorly fitted or top-dose-only effect, or another doubt; inactive means no such curve, though single readings can be large; an effect the other way counts as inactive or inconclusive.
SMILES,HP1b binding inh,JMJD2A Tudor,GLS inhibitor,G9a inh,BAZ2B inh
COC(=O)c1c(NC(=O)c2ccc(Br)o2)sc(C)c1C,i,i,i,50µM,i
NCC1O[C@@H](OC2C(N)C[C@H](N)[C@@H](O[C@H]3OC(CO)C(O)C(N)C3O)C2O)C(O)C(O)C1O (stereo not given in full),nt,nt,nt,i[2.33 µM],nt
CC1CC=CC2C1C(=O)N(Cc1ccccc1)C2c1ccc(-c2cc3ccccc3s2)cc1F (stereo not given),i,i,nt,nt,nt
COc1ccc(N2CCC(CNC(=S)Nc3cccc(C)c3)C2)cc1 (stereo not given),?,44.7µM,i,?,12.6µM
c1ccc(-n2ncc3c(NCCN4CCCCC4)ncnc32)cc1,i,i,i,45µM,?
COC(=O)C1=C(C)N(CCc2ccc(OC)c(OC)c2)C(=O)/C1=C\c1ccc(O)cc1,i,?,i,10µM,?
O=C(CSCn1nnc2c(=O)[nH]c(Cc3ccc(F)cc3)nc21)Nc1cccc(C(F)(F)F)c1,i,i,i,i,i
COc1ccc(-c2nc(CS(=O)CC(=O)N3CCCC3)c(C)o2)cc1 (stereo not given),i,i,i,?,i
CCc1nc2ccc(C(=O)NCc3ccc4c(c3)OCO4)cn2c1N(C)C(=O)Cc1ccccc1,nt,nt,i,nt,nt
COc1cc(C(=O)Nc2ccc3oc(-c4ccccc4)nc3c2)cc(OC)c1OC,i,i,i,?,i
O=C(NC1CCCCC1)c1n[nH]c2c1CC(c1ccccc1)CC2 (stereo not given),i,i,i,i[2.33 µM],i
COCCN1C=C2C(=O)C(C)(OC(=O)CCC(=O)OC)C(=O)C(Br)=C2C=C1c1ccc(OC)cc1 (stereo not given),i,?,i,nt,nt
CCC(=O)N1CCc2cc(Br)cc(S(=O)(=O)CCC(=O)NCCc3cccc(C)c3)c21,i,i,i,i,i
COc1ccc(OCC2c3cc(OC)c(OC)cc3CCN2C(=O)C(C)C)cc1 (stereo not given),i,56.2µM,i,?,i
COc1ccc(OC)c(/C=C(/C#N)c2nc(-c3ccc(-c4ccccc4)cc3)cs2)c1,i,i,i,i,i
CCN(CC)CCCn1c2c(c(SCC(=O)Nc3ccc(OC(F)(F)F)cc3)nc1=O)CCC2,i,i,i,?,i
S=C(NCc1ccco1)NCC1CCCO1 (stereo not given),i,i,i,i,i
COc1ccc(CN2CCC(CO)(Cc3cccc(C(F)(F)F)c3)CC2)cc1Cn1cccn1,i,i,i,nt,i
CSCCNC(=O)C1(C)CCN1C(=O)c1cc(C)n(C)n1 (stereo not given),nt,nt,i,nt,nt
COCCCN1C(=O)C(=O)/C(=C(/O)c2ccc(S(=O)(=O)N3CCOCC3)cc2)C1c1ccc(OC)cc1 (stereo not given),i,i,i,39.8µM,i
CCOc1ccc(N/C(C)=C\C(=O)c2ccc3c(c2)OCCO3)cc1,i,?,i,nt,25µM
COc1cc(/C=N/NC(=O)c2cc(-c3cccn3C)n[nH]2)cc(OC)c1OC,i,?,i,nt,39.8µM
CC(=O)N1N=C(c2c(-c3ccccc3)c3cc(Br)ccc3[nH]c2=O)CC1c1ccco1 (stereo not given),i,i,i,50.1µM,i
CCc1nnc(SC(CC)C(=O)Nc2cccc(OC)c2)c2cc3oc(C)cc3n12 (stereo not given),i,i,i,?,i
COc1ccc(-c2ccc(SCC(=O)N3CCCC3)nn2)cc1OC,i,i,i,?,i
SMILES,HP1b binding inh,JMJD2A Tudor,GLS inhibitor,G9a inh,BAZ2B inh
Oc1ccc(/C=N/Nc2ccc(Cl)nn2)c(O)c1O,?,11µM,?,?,10µM
CCCC(C(=O)NC1CCCC1)N(C(=O)Cn1nnc(-c2ccc(C)o2)n1)C1CCCC1 (stereo not given),i,i,i,11µM,i
c1ccc(CN=C2NN=C(c3cc4ccccc4o3)CS2)cc1,i,i,i,?,?
CCC(=O)Nc1cc(C(=O)O)ccc1Sc1ccc(Cl)cc1,i,i,i,?,i
Cn1c(Oc2ccccc2)nc2c1c(=O)n(Cc1ccc(Cl)cc1Cl)c(=O)n2C,i,i,11µM,i,i
Cc1cc(NC(=O)CSc2nnc(C(F)(F)F)n2C)no1,i,i,i,nt,nt
CCOc1ccc(CC(=O)NNC(=S)Nc2ccccc2)cc1Br,i,i[11.4 µM],i,25µM,i
O=C(Nc1ccc(CN2CCCCC2)cc1)Nc1ccc(Br)cc1Cl,i,i,i,i,i
CN(Cc1cnccn1)C(=O)CC1C(=O)NCCN1Cc1cccc(Oc2ccccc2)c1 (stereo not given),i,i,i,50µM,?
Cc1ccc(S(=O)(=O)Nc2cc(C(C(=O)OC(C)C)C(=O)C(F)(F)F)c(O)c3ccccc23)c(C)c1 (stereo not given),i,i,?,39.8µM,?
COc1cc(NC(=O)c2cc3ccccc3cc2O)c(OC)cc1Cl,i,i,i,i[12.7 µM],i
Cc1ccc(Nc2nc(N)nc(CN3CCN(Cc4ccc5c(c4)OCO5)CC3)n2)c(C)c1,?,i,i,i,56µM
COC(=O)c1nn(-c2ccc(OC)cc2)c(=O)c2c(N)sc(C)c12,?,?,i,10µM,?
O=C(Nc1nc(-c2ccccn2)cs1)c1ccc(S(=O)(=O)N2CCCCC2)cc1,nt,nt,nt,i,?
CCOc1ccccc1NC(=O)Cn1cc(C(=O)c2ccc(Cl)cc2)c(=O)c2ccc(C)nc21,i,i,i,i,i
COC(=O)c1[nH]c2cc(OC)c(OC)cc2c1NC(=O)Oc1ccccc1,i,?,i,2.8µM,i
O=C(NCC1CCCO1)C(=O)N/N=C/c1cc(Cl)ccc1O (stereo not given),i,40µM,i,i,?
Cc1ccc(C)n1C1CCS(=O)(=O)C1 (stereo not given),i,i,i,56µM,i
O=C(CSc1ncn(-c2ccccc2)n1)Nc1ccc2c(c1)OCO2,i,89.1µM,i,?,i
Cc1ccccc1-c1n[nH]nc1C1=CC(=O)C[C@H](c2ccc(F)cc2)C1,nt,nt,i,nt,nt
Clc1ccc(/C=N/N2CCN(Cc3ccccc3Cl)CC2)cc1,i,45µM,i,?,35µM
COc1ccc(-c2[nH]c(-c3ccc(C)cc3)nc2SCC(=O)NCc2ccco2)cc1OC,i,i,i,50.1µM,i
COc1cccc(OC)c1C(=O)Nc1cccc2c1CCCC2,i,i,i,i[0.501 µM],i
Nc1nonc1-c1nc2ccccc2n1CC(=O)Nc1ccccc1C(=O)O,i,i,i,i,i
COC(=O)c1ccnc(SCC(=O)c2ccccc2)c1,i,i,i,i,i
SMILES,HP1b binding inh,JMJD2A Tudor,GLS inhibitor,G9a inh,BAZ2B inh
CCNC(=S)N/N=C(\C)c1ccco1,i,i,i,35µM,i
Cn1c(=S)ccc2ccccc21,?,i,i,10µM,i
CC(C)Oc1ccc(C(=O)NCC(c2ccc(N(C)C)cc2)N2CCCC2)cc1 (stereo not given),i,?,i,i[12.7 µM],?
COc1ccc(S(=O)(=O)NCc2ccccn2)cc1NC(=O)c1ccc(C)cc1,i,6.31µM,i,i,i
CCCCCCC(=O)N(O)C1CC(=O)N(c2ccc(Cl)cc2)C1=O (stereo not given),40µM,32µM,i,nt,i
O=C(Oc1csc(=S)n1C(=O)c1ccccc1)c1ccccc1,50µM,35µM,i,1µM,?
Cc1nc2cnc(N3CCOCC3)nc2n(C[C@H]2CCCO2)c1=O,nt,nt,nt,i[0.501 µM],nt
CN(C)c1ccc(NC(=O)Cn2cc3c(n2)CCCC3)cc1,?,50.1µM,i,28.2µM,39.8µM
